Bioassay records from PubChem.
D1 antagonist: human D1 dopamine receptor antagonism | activity change, negative = inhibition, % at 10 µM | HEK293 TREx D1 cells, calcium flux, dopamine EC80; stronger effect = lower value | P21728 | actives 3.2% (n = 360,000); in the data active = activity change below about -30%
Target sequence (P21728 whole entry, looked up): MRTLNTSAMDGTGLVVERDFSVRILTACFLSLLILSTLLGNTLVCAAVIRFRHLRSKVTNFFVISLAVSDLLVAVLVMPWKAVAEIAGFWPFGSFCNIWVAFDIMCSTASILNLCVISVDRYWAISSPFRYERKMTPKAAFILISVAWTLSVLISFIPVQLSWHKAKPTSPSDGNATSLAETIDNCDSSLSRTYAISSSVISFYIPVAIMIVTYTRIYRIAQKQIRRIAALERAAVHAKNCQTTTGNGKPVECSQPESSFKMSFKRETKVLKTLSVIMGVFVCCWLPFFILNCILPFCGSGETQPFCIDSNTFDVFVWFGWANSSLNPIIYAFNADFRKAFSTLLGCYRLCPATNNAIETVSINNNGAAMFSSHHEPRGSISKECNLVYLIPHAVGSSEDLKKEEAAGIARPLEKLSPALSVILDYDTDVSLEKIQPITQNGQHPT
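Antagonism measured as reduced calcium response to an EC80 dopamine addition following 180 s compound pre-read; cells were inducible HEK293 Trex D1 plated overnight at 30 C, read kinetically at 1 cycle/sec.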
TRHR ag: TRH receptor (human) agonism. TRHR cells, calcium flux fluo-8, FDSS agonist mode. P34981. actives 0.18% (n = 360,000). AID 493084. activation, % at 2 µM
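TRHR-expressing cells, plated overnight in medium with 10% serum, were loaded with fluo-8 calcium dye at room temperature. After a 10 s baseline, library compound was pin-added and calcium release was recorded kinetically (ex 480/em 530) as agonist response.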
TRHR PAM: allosteric enhancers of human TRH receptor. TRHR cells, fluo-8 calcium fluorescence, EC20 TRH enhancement. enhancement, % at 2 µM. AID 493056. P34981. actives 0.66% (n = 360,000); in the data active = enhancement above about 30%
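TRHR-expressing cells loaded with fluo-8 calcium dye were read kinetically (ex 480/em 530) during compound addition, then stimulated with an EC20 of TRH (10 nM final). Enhancement of the Gq-mediated intracellular calcium response was scored.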
D1 PAM: potentiators of human D1 dopamine receptor; P21728; actives 0.036% (n = 360,000); HEK293 TREx D1 cells, calcium flux, dopamine EC20 potentiation; potentiation, % at 10 µM; in the data active = potentiation above about 30%
D1 ag: agonists of human D1 dopamine receptor; P21728; actives 1% (n = 360,000); HEK293 T-REx D1 cells, calcium flux, agonist mode; AID 504660; activation, % at 2 µM
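Inducible HEK293 T-REx D1 cells, force-coupled to calcium signalling, were plated at 4000 cells/well with tetracycline and held overnight at 30 C. After no-wash calcium dye loading, compound-evoked calcium rise over 180 s flagged agonists.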
Of the large screens only hits and unclear results are named; the others gave an inactive call; ! = not confirmed by another sample. Rows were chosen to be rich in hits. Some 4.6% of all compounds tested hit in one or more screens of this group. Rule as the data show it, unless noted: active = activation above about 30%; inactive = the rest.

C/C(=N\OCC(=O)OCC(=O)Nc1cc(S(C)(=O)=O)ccc1Cl)c1ccc2c(c1)OCO2	none
CN(C)c1ccc(CNC(=O)CCCN2C(=O)CCn3nc(-c4cccn4C)cc32)cc1	none
COc1ccc(CC(=O)Nc2c(C(=O)N3CCN(c4ccccc4OC)CC3)oc3ccccc23)cc1OC	none
NS(=O)(=O)c1ccc(NC(=O)Nc2cccc(Cl)c2)cc1	D1 antagonist -32
O=C(COC(=O)C1CCN(S(=O)(=O)c2cc([N+](=O)[O-])ccc2Cl)CC1)Nc1ncc(Cl)cc1Cl	D1 antagonist -34
O=C(NCc1ccc(F)cc1)c1cccc2c1C(=O)c1ccc(N3CCOCC3)cc1S2(=O)=O	D1 ag 42.5 (no result: D1 antagonist)
CCOc1ccc(-c2nnc(SCC(=O)Nc3cc(F)ccc3F)o2)cc1	none
Cc1ccc(-c2noc(COc3ccc(Br)c(C)c3)n2)cc1	none
Cc1ccc(NC(=O)C2CCN(c3cnccn3)CC2)cc1	none
CN(C)CCCNc1cc(N2CCN(C3CCCCC3)CC2)c2noc3c2c1C(=O)c1ccccc1-3	none
N#Cc1c(C(F)(F)F)cc(-c2ccco2)nc1SCc1ccncc1	D1 ag 36.6
COc1ccc2c(Sc3ccccc3)c(C(=O)NCCc3ccc(Cl)cc3)[nH]c2c1	none
Cc1ccc(S(=O)(=O)c2cn(Cc3ccccc3)c3cc(N4CCCC4)c(F)cc3c2=O)cc1C	none
O=C(CCCn1c(=O)c2cccn2c2ccccc21)Nc1cccc(Cl)c1	D1 antagonist -32
COc1ccc(OCCNS(=O)(=O)c2ccc3oc4ccccc4c3c2)cc1	none
CC(=O)Nc1ccc(Nc2cc(C)nc3c(-c4ccccc4)c(C)nn23)cc1	D1 antagonist -30.1
c1ccc(-c2ccccc2OCCCN2CCCCCC2)cc1	D1 antagonist -43
Cc1[nH]c2ccccc2c1/C=N/NC(=O)c1cccc([N+](=O)[O-])c1	none
CS(=O)(=O)N(Cc1ccc(Cl)cc1)c1ccc(C(=O)NCCC2=CCCCC2)cc1	none
COC(=O)c1ccccc1NC(=O)Cn1c(-c2nonc2N)nc2ccccc21	D1 antagonist -67
O=C(NNC(=S)NCc1ccc(Cl)cc1)c1cccnc1	D1 antagonist -35
CCn1cc(C(=O)NCCc2ccc(C)cc2)c(=O)c2cc(S(=O)(=O)N3CCc4ccccc4C3)ccc21	none
O=C(Nc1ccc(C(=O)NCCCN2CCN(c3ccccc3)CC2)cc1)C1=CSCCO1	D1 antagonist -38.7, D1 ag 35.5
CCOC(=O)C1CCN(C(=O)Cn2nc(CC)n3c(cc4occc43)c2=O)CC1	D1 antagonist -33
CC1CCCCC1NC(=O)/C(C#N)=C/c1ccc(F)c(F)c1 (stereo unspecified)	D1 antagonist -45
COc1ccc(C(=O)Oc2ccc(/C=N/O)cc2)cc1	D1 antagonist -35
Nc1ccc(Sc2cc(Cl)nc(N)n2)cc1	none
O=C(COC(=O)c1cccc(O)c1)NC(=O)Cc1ccccc1	D1 ag 33
CCOC(=O)c1cc(-c2ccccc2)n(CCCC(=O)Nc2ccc(C)cc2Cl)c1C	none
CCOC(=O)c1cnn2c(C(F)(F)F)cc(-c3ccc(Br)cc3)nc12	none
CCc1ccccc1NC(=O)c1cn(C)c(=O)c2ccccc12	D1 antagonist -69
CC1=C(C(=O)Nc2cc(C)ccc2C)C2(CCCCCC2)OC1=O	none
O=C1CSc2ccc(S(=O)(=O)CCC(=O)NC3CCCCC3)cc2N1	none
COc1ccc(OC)c(S(=O)(=O)N2CCN(Cc3ccccc3)CC2)c1	TRHR PAM 31
CSc1ccc(CCNC(=O)Cn2ncn3c(cc4ccccc43)c2=O)cc1	none
CCCCOC(=O)c1ccccc1N1C(=O)C2C3CCC(C3)C2C1=O (stereo unspecified)	D1 antagonist -32
Cc1ccc(S(=O)(=O)c2nc(-c3cccc(C)c3)oc2N2CCN(c3ccccc3)CC2)cc1	none
Cc1ccc(NC(=O)N2CCc3cc(S(=O)(=O)N4CCC(C)CC4)ccc32)cc1	none
CCC1CN(C(=O)N2CCC(C(=O)NCc3cccc(C)c3)CC2)c2ccccc2O1 (stereo unspecified)	D1 antagonist -32
Cc1c(-c2ccccc2)nc2ccccc2c1C(=O)Oc1ccc([N+](=O)[O-])cc1	D1 antagonist -33
Cc1ccc(CSC2=Nc3ccccc3C3=NC(CC(=O)NC4CCCCC4)C(=O)N23)cc1 (stereo unspecified)	none
COc1ccccc1CCNC(=O)c1ccc(-c2nc(CSc3ccc(C)cc3)c(C)o2)cc1	none
Cc1cc(C)nc(NS(=O)(=O)c2ccc(NC(=O)C3COc4ccccc4O3)cc2)n1 (stereo unspecified)	D1 antagonist -60
COc1ccc(C2C=C(c3ccccc3)Nc3nc(NS(=O)(=O)c4ccccc4)nn32)cc1 (stereo unspecified)	none
Cc1ccc(NC(=O)Nc2cc(S(C)(=O)=O)ccc2Cl)cc1	D1 antagonist -38
S=C(Nc1ccccc1)N1CCN(c2ccccn2)CC1	none
Cc1cccc(-n2ncc3c(NC4CCCCC4)ncnc32)c1	none
COc1ccc(-c2nc3ccccn3c2NCc2ccc3c(c2)OCO3)cc1	none
CCc1ccc(NS(=O)(=O)c2ccc3c(c2)oc(=O)n3C)cc1	D1 antagonist -34
O=C(NCC1(N2CCOCC2)CCCCC1)c1cccc(S(=O)(=O)Nc2ccc(F)cc2)c1	none
CCN1C(=O)C(CC(=O)Nc2ccc(F)cc2)N(Cc2ccco2)C1=S (stereo unspecified)	none
COc1cccc(CNC(=O)c2ccc(NC(=O)N3CC(C)Sc4ccccc43)cc2)c1 (stereo unspecified)	none
COc1ccccc1NC(=S)NCc1ccccc1Cl	TRHR PAM 37
O=C(Cn1cnc2ccccc2c1=O)c1ccc2ccccc2c1	none
Cc1ccc(-n2c(=O)c3ccc(C(=O)NCc4ccco4)cc3n(CC(=O)Nc3ccccc3C(F)(F)F)c2=O)cc1	none
O=C(CCCCn1c(=O)c2ccccc2n(Cc2cccc(F)c2)c1=O)NCc1ccc2c(c1)OCO2	none
CC(=O)Oc1ccc(-c2ccc(C(=O)Nc3cccc(S(=O)(=O)N4CCOCC4)c3)cc2)cc1	D1 antagonist -32
COc1ccc2cc3cc(C(=O)N4CCN(c5ccccc5F)CC4)oc3nc2c1	none
CCCCn1c(N)c(N(CC)C(=O)C2CCCC2)c(=O)[nH]c1=O	TRHR PAM 36
CCOc1ccccc1NC(=O)Cn1ncc2c([nH]c3ccccc32)c1=O	D1 antagonist -30
CN(C(=O)c1cccc(N2C(=O)C3CC=CCC3C2=O)c1)C1CCCCC1 (stereo unspecified)	D1 antagonist -30
